Records with an inconclusive call do not appear. Activity calls are given as the source filed them. The calls were made as follows, unless noted: active = hit-call score of the fitted dose curve at least 0.9, where 1 is the maximum; inactive = score below 0.9.
What was measured:
[1] = test system: Brachyury (BRA) Protein Expression, Deisenroth Lab, TBXT (gene 6862); assay: CCTE_Deisenroth_DEVTOX-GLR_legacy_Bra: (Legacy) CCTE's DevTox GLR-Endo Assay Evaluation of Brachyury (BRA) Protein Expression, Deisenroth Lab (AID 2284329)
Summary of the method: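 High-content imaging of fixed RUES2-GLR cells after a 48-hour differentiation with two compound exposures yields percent cells whose Bra signal exceeds pluripotent control median by 5x BMAD; values are baseline-corrected to DMSO.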

[2] = CCTE_Deisenroth_DEVTOX-GLR_legacy_CellCount: (Legacy) Viability Assessment in CCTE's DevTox GLR-Endo Assay, Deisenroth Lab (AID 2284331); details: actives raise or lower the signal
Summary of the method: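 Human pluripotent RUES2-GLR cells differentiated 48 h with two 24-h-interval exposures, 10-point 1 nM–200 uM series, 0.2% DMSO. Fixed nuclei counted by high-content imaging (5 fields/well); bidirectional fit vs DMSO, n≥4.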

[3] = test system: SRY-box transcription factor 17 (SOX17) Protein Expression, Deisenroth Lab, SOX17 (gene 64321); assay: CCTE_Deisenroth_DEVTOX-GLR_legacy_Sox17: (Legacy) CCTE's DevTox GLR-Endo Assay Evaluation of SRY-box transcription factor 17 (SOX17) Protein Expression, Deisenroth Lab (AID 2284341); details: actives raise or lower the signal
Summary of the method: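 RUES2-GLR human pluripotent cells differentiated toward endoderm for 48 h, dosed twice at 24 h intervals (1 nM–200 uM, 10 points). Imaging gives % SOX17+ cells (intensity >5x BMAD above pluripotent control median); bidirectional fit versus 0.2% DMSO.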

[4] = test system: SRY-box transcription factor 2 (SOX2) Protein Expression, Deisenroth Lab, SOX2 (gene 6657); assay: CCTE_Deisenroth_DEVTOX-GLR_legacy_Sox2: (Legacy) CCTE's DevTox GLR-Endo Assay Evaluation of SRY-box transcription factor 2 (SOX2) Protein Expression, Deisenroth Lab (AID 2284346)
Summary of the method: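 Two exposures, 24 h apart, during 48 h defined-media differentiation of seeded RUES2-GLR cells; nuclei-stained cells imaged. Sox2 positivity called at 5x BMAD above endoderm control median, DMSO median subtracted.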

[5] = VALA_MIGHUV1_ScratchOnly_WoundArea: VALA Sciences human Umbilical Vein Endothelial Cell Migration (MIGHUV) Assay, Area of Scratch Wound Inhibited Recovery (AID 2284336; active = hit-call score of the fitted dose curve at least 0.9, where 1 is the maximum)
Protocol: VALA_MIGHUV1_ScratchOnly is a cell-based, multiplexed assay that uses umbilical vein-derived endothelial cells (HUVEC). Measurements were taken 24 hours after chemical dosing in a 96-well plate.VALA_MIGHUV1_ScratchOnly_WoundArea is the one of two assay components measured from the VALA_MIGHUV1_ScratchOnly assay. It is designed to make measurements of endothelial migration, a form of morphology reporter, as detected with fluorescence intensity signals by HCS Fluorescent Imaging technology. Data from the assay component VALA_MIGHUV1_ScratchOnly_WoundArea was analyzed at the endpoint, VALA_MIGHUV1_ScratchOnly_WoundArea, in the positive analysis fitting direction relative to DMSO as the negative control and baseline of activity. Using a type of morphology reporter, gain-of-signal activity can be used to understand developmental effects. To generalize the intended target to other relatable targets, this assay endpoint is annotated to the neurodevelopment intended target family, where the subfamily is migration.
Cells were seeded on 384-well microplates (day-0) at a density of 9000 cells per well for detection of wound area recovery or 4000 cells per well for detection of beta-catenin (CTNB) immunoreactivity and incubated in Endothelial Cell Growth Medium (CAI, San Diego; catalog 211-500). […]

[6] = VALA_TUBHUV_Agonist_TubuleLength: VALA Sciences human Umbilical Vein Endothelial Tubule Formation (TUBHUV) Agonism Assay (AID 2284337; active = hit-call score of the fitted dose curve at least 0.9, where 1 is the maximum)
Summary of the method: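 Tubule length quantified by CD31 immunofluorescence imaging after fixation. HUVEC-HDF co-cultures (1:3) pre-grown 3 days with 10 ng/ml VEGF, then dosed 3 days in VEGF medium; 0.1 % DMSO vehicle baseline.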

[7] = VALA_TUBIPS_Agonist_CellCount: Viability Assessment in the VALA Sciences human iPS-derived Endothelial Tubule Formation (TUBIPS) Agonism Assay (AID 2284338; active = hit-call score of the fitted dose curve at least 0.9, where 1 is the maximum)

Compound	AC50 [1]	AC50 [2]	AC50 [3]	AC50 [4]	outcome [5]	outcome [6]	outcome [7]
NC(=O)c1ccc(N)nc1	24.1 µM (active)	30.6 µM (active)	21 µM (active)	52.9 µM (active)			
Nc1ncn[nH]1					inactive	inactive	inactive
